{"source": "PubChem BioAssay AID602233", "about": "(National Center for Advancing Translational Sciences (NCATS), 2012)", "note": "Hit rate of the full screen: of about 380,000 compounds, about 170 (0.045%) were called active. A call without a number means that no potency is given here. This is one part of a sample in which actives are shown more often than they occur. Calls follow the shape of the dose curve; as a rule, active = well fitted inhibition curve with a large enough effect; inconclusive = small, poorly fitted or top-dose-only effect; inactive = no such curve, though single readings can be large or run the other way. Potency is read from the fitted curve at half-maximal effect.", "data": [{"biological_target": "Phosphoglycerate kinase, glycosomal (Trypanosoma brucei brucei) (UniProt P07378)", "sequence (P07378 whole entry, looked up)": "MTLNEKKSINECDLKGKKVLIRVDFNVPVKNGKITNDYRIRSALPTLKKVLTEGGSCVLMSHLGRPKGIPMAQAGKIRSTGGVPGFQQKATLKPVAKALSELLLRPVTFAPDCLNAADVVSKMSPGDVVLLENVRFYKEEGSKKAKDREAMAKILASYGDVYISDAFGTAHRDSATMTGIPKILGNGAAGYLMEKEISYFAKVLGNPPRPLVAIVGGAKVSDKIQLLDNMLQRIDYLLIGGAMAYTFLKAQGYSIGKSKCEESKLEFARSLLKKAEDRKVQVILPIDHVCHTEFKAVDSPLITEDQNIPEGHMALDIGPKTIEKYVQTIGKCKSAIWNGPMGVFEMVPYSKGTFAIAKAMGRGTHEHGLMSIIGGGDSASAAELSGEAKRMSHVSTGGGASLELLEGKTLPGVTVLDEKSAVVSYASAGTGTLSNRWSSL", "assay": "qHTS Assay to Find Inhibitors of Phosphoglycerate Kinase; also: nearly all actives have a fitted effect of over 60% in size", "conditions": "PGK/GAPDH coupled, Kinase-Glo luminescence, 60 min; series mostly up to 57.5 µM", "text": "Several species of the Trypanosomatidae family of parasitic protozoans cause a spectrum of diseases throughout the tropical and subtropical world. Sleeping sickness, caused by two subspecies of Trypanosoma brucei, is endemic to areas of sub-Saharan Africa, while Chagas disease, a manifestation of Trypanosoma cruzi infection, is prevalent throughout Central and South America. In addition, many species of Leishmania are responsible for a range of cutaneous and visceral diseases, causing ulcers, destructive lesions and kalaazar, a lethal infection of the viscera. Collectively, these organisms infect 30 million people worldwide (~500 million live in endemic areas), and account for ~130,000 deaths annually. Given their debilitating and prevalent nature, trypanosomatid parasites impose a heavy medical, economic and social burden on entire populations, primarily in the developing world. The problem is further exacerbated by the fact that existing treatments have progressed little in the past 50 years, and current drugs show high toxicity and poor efficacy. […] Blood-stream stages of T. brucei are entirely dependent on glycolysis as a source of ATP, and the tricarboxylic acid cycle and oxidative phosphorylation are both repressed. Glycolysis in axenically cultured T. cruzi, representing the intracellular pathogenic stage, is also essential for these parasites. […] Previous studies have shown that the glycolytic enzyme, phosphoglycerate kinase (PGK), is a viable target for drugs to kill these parasites. […] NIH Molecular Libraries Probe Production Network [MLPCN] NIH Chemical Genomics Center [NCGC] MLPCN Grant: R03 MH093212 PI Name: Malcolm Walkinshaw, University of Edinburgh\n3ul of substrate/PGK buffer (columns 1,2,5-48) are dispensed into Greiner white solid bottom 1536-well assay plates; columns 3-4 receive only TEA buffer as 0x PGK controls. Compounds are then transferred via Kalypsys pin tool equipped with 1536-pin array (10nl slotted pins, V&P Scientific, San Diego, CA). Following addition of compound, 1ul of GAPDH (100nM final concentration, all columns) is added to initiate the reaction (this upstream coupling enzyme is necessary for in-well production of PGK substrate, 1,3-bisphosphoglycerate (1,3-BPG), which is unstable and not commercially available). The plates are then incubated at room temperature for 60 minutes. Kinase-Glo Plus reagent is added (2ul) and plates incubated for 10 minutes, before being transferred to a ViewLux high-throughput CCD imager (PerkinElmer) wherein single end-point measurements of luminescence are acquired using a clear filter. All reagents are diluted in an assay buffer consisting of 100mM TEA (pH 7.6), 5mM MgCl2 and 0.01% Tween-20.", "values": [{"compound": "COc1ccc(N2C(=O)/C(=C/c3ccco3)C(=O)NC2=S)cc1", "Potency": "12.6 µM (active)"}, {"compound": "N[C@@H](Cc1c[nH]c2ccccc12)c1nnc(SCc2c(F)cccc2Cl)o1", "Potency": "inactive"}, {"compound": "COc1cccc(N2C(=O)NC(=O)/C(=C\\c3ccc([N+](=O)[O-])s3)C2=O)c1", "Potency": "inactive"}, {"compound": "O=C1NC(=O)N(Cc2ccco2)C(=O)/C1=C\\c1ccc(-c2ccc(F)cc2)o1", "Potency": "inactive"}, {"compound": "c1ccc(C2NCc3ccccc3-n3cccc32)cc1", "note": "(stereo not given)", "Potency": "inactive"}]}]}
